The values that follow come from the supplement of paper PMC7261846.

The structures appear in SMILES notation. ± gives the uncertainty stated by the source.

This assay deals with Candida albicans SNY425 biofilm. The assay is described as follows: biofilm OD600 with compound plus antifungal (OD600 (absorbance)); higher = more biofilm remaining. The following applies: assay detail: sustained inhibition (compound + antifungal during 90-min adherence and 24-h growth).
Turning to `CC1CNc2c(cccc2S(=O)(=O)N[C@@H](CCCNC(=N)N)C(=O)N2CC[C@@H](C)C[C@@H]2C(=O)O)C1` (some centres undefined) [Argatroban] + C[C@@H]1[C@H](O)[C@@H](C)/C=C/C=C/C=C/C=C/C=C/C=C/C=C/[C@H](O[C@@H]2O[C@H](C)[C@@H](O)[C@H](N)[C@@H]2O)C[C@@H]2O[C@](O)(C[C@@H](O)C[C@@H](O)[C@H](O)CC[C@@H](O)C[C@@H](O)CC(=O)O[C@H]1C)C[C@H](O)[C@H]2C(=O)O [amphotericin B] (first compound 12.5 µM), the “biofilm OD600” value amounted to 0.191 ± 0.0048.

As for `CCCCCCCCCC(=O)N[C@@H](CCCN=C(N)N)C(=O)N[C@H](C(=O)N[C@@H](CCCCN)C(=O)N[C@@H](CCCN=C(N)N)C(=O)CCl)C(C)C` + OC(Cn1cncn1)(Cn1cncn1)c1ccc(F)cc1F [fluconazole] (first compound 4 µM), the “biofilm OD600” value stood at 0.108 ± 0.005.

As for `O=C1Nc2ccc([N+](=O)[O-])cc2C1=O` [5-Nitroisatin] + OC(Cn1cncn1)(Cn1cncn1)c1ccc(F)cc1F [fluconazole] (first compound 12.5 µM), the “biofilm OD600” value amounted to 0.107 ± 0.011.

With `NC(=O)c1cccc(-c2cccc(OC(=O)NC3CCCCC3)c2)c1` + C[C@@H]1[C@H](O)[C@@H](C)/C=C/C=C/C=C/C=C/C=C/C=C/C=C/[C@H](O[C@@H]2O[C@H](C)[C@@H](O)[C@H](N)[C@@H]2O)C[C@@H]2O[C@](O)(C[C@@H](O)C[C@@H](O)[C@H](O)CC[C@@H](O)C[C@@H](O)CC(=O)O[C@H]1C)C[C@H](O)[C@H]2C(=O)O [amphotericin B] (first compound 12.5 µM), the “biofilm OD600” value was 0.178 ± 0.0061.

Turning to `CC(C)C[C@H](NC(=O)N[C@H](C(=O)N[C@@H](CCC(N)=O)C(=O)N[C@@H](C)C=O)[C@@H]1CCNC(=N)N1)C(=O)O` [Elastatinal] + C[C@@H]1[C@H](O)[C@@H](C)/C=C/C=C/C=C/C=C/C=C/C=C/C=C/[C@H](O[C@@H]2O[C@H](C)[C@@H](O)[C@H](N)[C@@H]2O)C[C@@H]2O[C@](O)(C[C@@H](O)C[C@@H](O)[C@H](O)CC[C@@H](O)C[C@@H](O)CC(=O)O[C@H]1C)C[C@H](O)[C@H]2C(=O)O [amphotericin B] (first compound 12.5 µM), the “biofilm OD600” value worked out at 0.21 ± 0.0065.

Turning to `COC(=O)N[C@H](C(=O)N[C@@H](Cc1ccccc1)[C@@H](O)CN(Cc1ccc(-c2ccccn2)cc1)NC(=O)[C@@H](NC(=O)OC)C(C)(C)C)C(C)(C)C` [atazanavir] + OC(Cn1cncn1)(Cn1cncn1)c1ccc(F)cc1F [fluconazole] (first compound 12.5 µM), the “biofilm OD600” value came out at 0.173 ± 0.0039.

For `CCN1C(=O)C=CC1=O` [N-Ethylmaleimide] + CC[C@H](C)C[C@H](C)CCCCCCCCC(=O)N[C@H]1C[C@@H](O)[C@@H](NCCN)NC(=O)[C@@H]2[C@@H](O)CCN2C(=O)[C@H]([C@H](O)CCN)NC(=O)[C@H]([C@H](O)[C@@H](O)c2ccc(O)cc2)NC(=O)[C@@H]2C[C@@H](O)CN2C(=O)[C@H]([C@@H](C)O)NC1=O [caspofungin] (first compound 4 µM), the “biofilm OD600” value turned out to be 0.17 ± 0.0037.

As for `C[C@H](NC(=O)[C@@H]1CCCN1C(=O)[C@@H]1CCCN1C(=O)[C@@H](O)[C@H](N)Cc1ccccc1)C(N)=O` [Apstatin] + CC[C@H](C)C[C@H](C)CCCCCCCCC(=O)N[C@H]1C[C@@H](O)[C@@H](NCCN)NC(=O)[C@@H]2[C@@H](O)CCN2C(=O)[C@H]([C@H](O)CCN)NC(=O)[C@H]([C@H](O)[C@@H](O)c2ccc(O)cc2)NC(=O)[C@@H]2C[C@@H](O)CN2C(=O)[C@H]([C@@H](C)O)NC1=O [caspofungin] (first compound 12.5 µM), the “biofilm OD600” value stood at 0.185 ± 0.0079.

Take `CCOC(=O)[C@H](CCc1ccccc1)N[C@@H](C)C(=O)N1CCC[C@H]1C(=O)O` [Enalapril] + C[C@@H]1[C@H](O)[C@@H](C)/C=C/C=C/C=C/C=C/C=C/C=C/C=C/[C@H](O[C@@H]2O[C@H](C)[C@@H](O)[C@H](N)[C@@H]2O)C[C@@H]2O[C@](O)(C[C@@H](O)C[C@@H](O)[C@H](O)CC[C@@H](O)C[C@@H](O)CC(=O)O[C@H]1C)C[C@H](O)[C@H]2C(=O)O [amphotericin B] (first compound 12.5 µM): the “biofilm OD600” value was 0.197 ± 0.023.
